# IL-1B inflam inh = qHTS for Inhibitors of Inflammasome Signaling: IL-1-beta AlphaLISA Primary Screen | THP-1 LPS/ATP IL-1B secretion, AlphaLISA, 16 h; hits give low values | activity change, % at 57.5 µM | 360,000 compounds, 4.7% hits | AID 743279, 2014; in the data active means activity change below about -50%; inconclusive means mostly about -30% to -49%
#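 Secreted IL-1B measured by AlphaLISA bead assay after 16 h compound exposure of THP-1 cells; compounds (final up to 57.5 uM) added 1 h before LPS (250 ng/mL) and ATP (1.25 mM) stimulation; lower signal means less secretion.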
# TDP1 cell noCPT = qHTS for Inhibitors of human tyrosyl-DNA phosphodiesterase 1 (TDP1): qHTS in cells in absence of CPT. DT40 Tdp1-/- hTDP1 cells, no CPT, ATP luminescence, 48 h. Potency, µM (series often up to 46.2 µM), for the others: at the top dose activity change, negative = growth inhibition, usual class: inhibitors. 420,000 compounds, 15% hits; further: potency means the concentration at half of the fitted maximal effect; nearly all actives have a fitted effect of over 55% in size
#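 Compound effects on proliferation are scored in DT40 Tdp1-/-;hTDP1 cells in the absence of CPT. ATP levels (CellTiter-Glo luminescence) are recorded after a ≥48 hr, 37 °C incubation.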
# ALOX12 inh = Primary qHTS assay for inhibitors of human arachidonate 12S-lipoxygenase (ALOX12): Round 2 | 580,000 compounds, 1.1% hits | AID 1671190, 2021 | purified 12hLO, xylenol orange hydroperoxide absorbance | Potency, µM (doses to about 108 µM), without a hit: at the top dose activity change, negative = inhibition, actives largely listed as inhibitors; further: potency means the concentration at half of the fitted maximal effect
# Target sequence (P18054 whole entry, looked up): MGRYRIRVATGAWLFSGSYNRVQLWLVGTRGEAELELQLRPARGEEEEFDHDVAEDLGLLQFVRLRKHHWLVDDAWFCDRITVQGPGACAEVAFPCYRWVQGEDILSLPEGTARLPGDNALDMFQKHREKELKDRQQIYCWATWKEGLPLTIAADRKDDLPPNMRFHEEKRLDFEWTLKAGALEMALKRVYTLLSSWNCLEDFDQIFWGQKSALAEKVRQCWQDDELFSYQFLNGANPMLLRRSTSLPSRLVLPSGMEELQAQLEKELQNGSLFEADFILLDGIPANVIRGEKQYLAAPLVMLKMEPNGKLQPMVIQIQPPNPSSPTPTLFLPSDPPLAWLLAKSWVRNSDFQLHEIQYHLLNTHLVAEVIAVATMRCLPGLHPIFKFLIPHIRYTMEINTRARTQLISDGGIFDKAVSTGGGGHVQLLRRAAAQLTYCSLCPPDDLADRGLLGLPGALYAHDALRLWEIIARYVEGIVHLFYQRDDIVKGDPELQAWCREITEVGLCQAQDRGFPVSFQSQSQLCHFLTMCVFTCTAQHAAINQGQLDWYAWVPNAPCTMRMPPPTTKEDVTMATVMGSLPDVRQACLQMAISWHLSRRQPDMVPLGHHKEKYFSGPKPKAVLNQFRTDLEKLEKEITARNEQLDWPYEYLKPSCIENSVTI
#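 Purified human 12hLO at 150 nM in 25 mM Hepes, 0.01% Triton X-100, pH 7.0, preincubated 15 min at room temperature with compound. Reaction started with 40 uM arachidonic acid, 30 min at room temperature. Hydroperoxide measured by Fe-xylenol orange, 573/405 nm absorbance ratio.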
# TDP1 cell CPT = qHTS for Inhibitors of human tyrosyl-DNA phosphodiesterase 1 (TDP1): qHTS in cells in presence of CPT; AID 686979, 2013; Potency, µM (top dose mostly 46.2 µM), for the others: at the highest dose activity change, negative = growth inhibition, most hits filed as inhibitors; 420,000 compounds, 12% hits; chicken DT40 Tdp1-/-;hTDP1 cells + 20 nM CPT, ATP luminescence, 48 h; further: potency means the concentration at half of the fitted maximal effect; nearly all actives have a fitted effect of over 55% in size
#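 Cell growth measured by CellTiter-Glo luminescence after a minimum 48 h, 37 C compound exposure with 20 nM CPT in Tdp1-knockout DT40 cells stably expressing hTDP1, seeded 400/well; qHTS titration format.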
# HT1080NT lethal = qHTS for induction of synthetic lethality in tumor cells producing 2HG: qHTS for the HT-1080-NT fibrosarcoma cell line | 360,000 compounds, 1.6% hits | HT-1080-NT fibrosarcoma viability, CellTiter-Glo ATP luminescence, 48 h | Potency, µM (series often up to 46.1 µM), without a hit: at the highest dose activity, negative = less viability, actives largely listed as cytotoxic;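 further: NT is the 2HG producing partner of a matched IDH1 knockdown line; potency means the concentration at half of the fitted maximal effect; 0% = DMSO-treated cells and -100% = media-only wells without cells; nearly all actives have a fitted effect of over 55% in size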
#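 HT-1080-NT fibrosarcoma cells (2HG-overproducing), 750 cells/well in RPMI with 5% FBS, dosed after 2 h and incubated 48 h at 37C. CellTiter-Glo luminescence normalized to DMSO and no-cell wells; concentration-response curves fitted and classed.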
# HT1080 IDH1KD tx = qHTS for induction of synthetic lethality in tumor cells producing 2HG: qHTS for the HT-1080-IDH1KD cell line | HT-1080 IDH1 knockdown viability, ATP luminescence, 48 h | Potency, µM (highest dose often 46.1 µM), for the others: at the top dose activity, negative = toxicity, most hits filed as cytotoxic | 360,000 compounds, 2% hits | AID 686971, 2013;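 further: potency means the concentration at half of the fitted maximal effect; 0% = DMSO wells and -100% = cell-free medium wells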
#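 Viability of IDH1-knockdown HT-1080 fibrosarcoma cells was assessed by CellTiter-Glo after 48 h at 37 °C with titrated compound; concentration-effect curves were classified by fit quality and response size.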
# * marks the source's active call; other numbers are inactive results; ? = inconclusive; . = no result shown; ! = not active in a repeat; [ ] = another dose, or the depositor's remark. Only a selection was taken, and hits are over-represented in it overall. Unless noted, the call rests on the fitted dose curve; in most records, active means well fitted curve in the direction sought with a large enough effect; inconclusive means small, poorly fitted or top-dose-only effect, or another doubt; inactive means no such curve, though single readings can be large; an effect the other way counts as inactive or inconclusive. Unless noted, on the % scale 0 is the no-effect control and ±100 the full control effect.
SMILES,IL-1B inflam inh,TDP1 cell noCPT,ALOX12 inh,TDP1 cell CPT,HT1080NT lethal,HT1080 IDH1KD tx
Cc1ccc(Cc2c(-c3cccc(Br)c3)nc3c4ccccc4ccn23)cc1,.,.,88%,.,.,.
COc1ccccc1-c1nc(C#N)c(N2CC(C)CC(C)C2)o1 (stereo unspecified),-6,18µM*,1%,?,-2%,-1%
CCc1c(C#N)c(SCCC(=O)Nc2ccc(F)cc2)nc2c1C(=O)CC(C)(C)C2,-30,?,0%,16µM*,?,?
COC(C(=O)N1CC(=O)N(Cc2cccnc2)CC(OCc2ccccc2)C1)c1ccccc1 (stereo unspecified),.,.,20%,.,.,.
CC(=O)c1ccc(N2CCN(C(=O)/C=C/c3ccc(S(=O)(=O)NCc4ccco4)cc3)CC2)cc1,1,21µM*,-1%,21µM*,1%,-24%
CN1CCN(CCCNC(=O)C2CCc3sc(C(=O)N4CCCCCC4)cc3C2)CC1 (stereo unspecified),.,.,8%,.,.,.
O=C(CC1(O)C(=O)Nc2ccc(Br)cc21)c1ccc2c(c1)OCO2 (stereo unspecified),48,?,0%,26µM*,-7%,-14%
O=S(=O)(c1ccccc1)N1CCC2(CC1)OCCN2S(=O)(=O)c1cccs1,13,21µM*,1%,?,-2%,-7%
O=C1CN(C(=O)Cc2ccc(F)cc2)C(c2ccccc2)c2cc(Cl)ccc2N1 (stereo unspecified),.,18µM*,-29%,15µM*,.,.
CCCC(C)NC(=O)c1ccc(OC)c(S(=O)(=O)NCC)c1 (stereo unspecified),.,.,24%,.,.,.
Cc1nnc(SCC(=O)c2cc(C)n(-c3ccc4c(c3)OCO4)c2C)s1,-77*,23µM*,?,26µM*,-30%,-23%
Cc1c(C)n(C)c2ccc(C(=O)NCCc3ccco3)cc12,?,16µM*,?,?,0%,1%
O=C(CN(C1CCCCC1)S(=O)(=O)c1ccc(F)cc1)NCC1CCCO1 (stereo unspecified),-106*,7.3µM*,-8%,8.2µM*,3.7µM*,4.6µM*
O=C(Nc1ccc2c(c1)OCO2)C1CCCCN1S(=O)(=O)c1ccccc1 (stereo unspecified),1,?,0%,?,1%,-3%
CCOc1cc(/C=C/C(=O)O)ccc1OCCO,2,18µM*,-9%,13µM*,0%,0%
Cc1ccc(N2CCN(c3nc4ccccc4c4nnc(C)n34)CC2)c(C)c1,.,-10%,-19%,-7%,.,.
CC(C)(C)c1ccccc1OCC(=O)Nc1ccccc1C(=O)NCc1cccnc1,-90*,16µM*,-3%,?,?,?
CSc1ncccc1C(=O)N1CCCC(C(=O)c2ccc3ccccc3c2)C1 (stereo unspecified),-56*,21µM*,1%,?,10%,15%
N#Cc1ccc(/C=N/Nc2nc(Nc3ccccc3)nc(N3CCCCC3)n2)cc1,.,.,-7%,.,.,.
O=C(Nc1cccc(-c2nnc3n2CCCC3)c1)c1ccsc1,.,.,6%,.,.,.
CC(Sc1ccc(C(C)(C)C)cc1)C(=O)NC(C)(C)C (stereo unspecified),.,.,3%,.,.,.
COc1ccccc1/C=C/C(=O)c1cc(F)ccc1OC(=O)c1ccccc1Br,.,.,8%,.,.,.
Cc1sc(NC(=O)c2ccco2)nc1-c1ccc2c(c1)CC(C)N2C(=O)C1CC1 (stereo unspecified),-73*,3.5µM*,-7%,6.3µM*,7.9µM*,7.9µM*
COc1ccc(C(=O)O)cc1N1C(=O)Nc2ccccc2N1O,6,-23%,45µM*,-8%,1%,0%
Cc1ccc(SCc2cc(=O)[nH]c(Nc3nc(C)c4ccc(C)cc4n3)n2)cc1,22,?,-55%,?,29%,20%
SMILES,IL-1B inflam inh,TDP1 cell noCPT,ALOX12 inh,TDP1 cell CPT,HT1080NT lethal,HT1080 IDH1KD tx
CCN1C(=O)[C@H]2[C@@H](c3ccc(SC4CCCCC4)cc3)N[C@@](CC(C)C)(C(=O)OC)[C@H]2C1=O,-23,21µM*,-6%,?,-25%,3%
O=C1CCCN1CC(=O)N1CCC[C@H](n2c(=O)n(CC3CC3)c3cccnc32)C1,.,.,16%,.,.,.
Cc1ccc(S(=O)(=O)N(Cc2ccccc2)c2ccccc2C(=O)NCc2ccco2)cc1,-94*,?,-28%,?,11µM*,3%[9.24 µM]
O=C(Nc1ccccc1)c1cccnc1NCCc1ccccc1,-8,16µM*,-5%,?,-2%,5%
CCN1CCN(Cc2ccc(NC(=O)c3ccc(C)c(NC(=O)c4cccc(-c5cn[nH]c(=O)c5)c4)c3)cc2C(F)(F)F)CC1,-96*,16µM*,.,?,?,-7%
O=C(CSc1nnc(-c2cccnc2)n1-c1ccccc1)N1CCN(c2ccc(F)cc2)CC1,-6,21µM*,?,?,4%,5%
O=Cc1c[nH]c2cccc(Cl)c12,.,.,-13%,.,.,.
C#CCOc1c(Cl)cc(/C=C2\NC(=O)NC2=O)cc1OCC,.,.,-26%,.,.,.
C=CCN1/C(=C(\C#N)C2=NS(=O)(=O)c3ccccc32)N(C)c2ccccc21,-9,-3%,0%,1%,13µM*,7.1µM*
CCOC(=O)C1CCN(S(=O)(=O)c2cc(-c3onc(C)c3C)ccc2C)CC1,.,?,-9%,?,.,.
CC(C)c1cc(Cn2c3ccccc3c(=O)n2C(C)Cn2cc(C3=CCCCC3)nn2)on1 (stereo unspecified),-28,?,?,?,-6%,1%

# Compound activity as filed in PubChem.
